Data published in PubChem BioAssay AID588676 (Johns Hopkins Ion Channel Center, 2011).
Hit rate of the full screen: of about 310,000 compounds, about 3,900 (1.3%) were called active.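 The calls were made as follows: active = calcium-response B-score plate-corrected more than 3 library SD below zero, starting fluorescence within 5 deviations, no agonist response on first addition; inactive = the rest.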 The list comes from a sample in which actives are over-represented; it also holds similar structures and randomly drawn compounds.

Target: Mas-related G-protein coupled receptor member X1 (Homo sapiens) (UniProt Q96LB2)
Assay: blockade of BAM8-22-evoked MrgX1 calcium response – HEK293 cells, Fluo-4 calcium flux, primary screen (AID 588676);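 as to B-score: peak minus trough fluorescence over baseline after final BAM8-22 challenge near maximal dose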
Settings: Fluo-4, BAM8-22 antagonism, at 10 µM; stronger effect = lower value

Mas-related G-protein coupled receptor member X1 (Homo sapiens), sequence (Q96LB2 whole entry, looked up): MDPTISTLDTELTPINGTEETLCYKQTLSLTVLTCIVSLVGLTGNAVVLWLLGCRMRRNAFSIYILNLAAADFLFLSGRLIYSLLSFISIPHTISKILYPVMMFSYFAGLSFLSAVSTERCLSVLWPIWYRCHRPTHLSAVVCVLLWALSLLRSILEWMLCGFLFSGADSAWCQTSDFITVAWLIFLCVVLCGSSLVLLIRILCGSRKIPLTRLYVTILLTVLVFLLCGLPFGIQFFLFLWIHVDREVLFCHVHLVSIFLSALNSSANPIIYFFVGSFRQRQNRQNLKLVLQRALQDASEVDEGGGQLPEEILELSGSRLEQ

SMILES | B-score
COc1ccc(Br)cc1/C=N/n1c(C)nnc1C | inactive
C=CCn1c(SCC(=O)/C(C#N)=C(\C)N)nc2sc(C)c(C)c2c1=O | inactive
CC1CC(C)CN(C(=O)CCNC(=O)Cn2cnc3ccccc3c2=O)C1 (stereo not drawn) | inactive
CCOC(=O)c1c(NC(=O)CCl)sc(C(=O)N(CC)CC)c1C | inactive
COCCOC(=O)c1c(C)oc2cc(Br)c(OCC(N)=O)cc12 | inactive
CN(C)c1cccc(C(=O)N2CCC(n3nccc3NC(=O)C3CCOC3)CC2)c1 (stereo not drawn) | inactive
O=C(CCN1C(=O)C2C3C=CC(C3)C2C1=O)Oc1ccc2ccccc2c1 (stereo not drawn) | inactive
CSc1ccc(NC(=O)/C=C/C(=O)O)cc1 | inactive
CCCCCCCCC(=O)NCCOc1ccccc1 | inactive
COc1ccc2c3c1O[C@H]1C[C@@H](O)C=C[C@@]31CCN(C)C2 | inactive
COc1cc(C(C)=O)ccc1OC(=O)CN1C(=O)c2ccccc2C1=O | inactive
CN1CCN(Cc2c(C(=O)N3CCc4ccccc4C3)nc3ccc(Cl)cn23)CC1 | inactive
CCOC(=O)C1C(=O)C=C(c2ccc(OC)cc2)CC1c1ccco1 (stereo not drawn) | -5.76 (active)
Cc1nn(-c2ccccc2)c(=O)c2noc(C)c12 | inactive
CCOc1cc(/C=C2/N=C(c3ccc(C(C)(C)C)cc3)OC2=O)cc(Cl)c1OS(C)(=O)=O | inactive
CCOc1ccc(C(=O)N(Cc2ccc(N(C)C)cc2)C2CCS(=O)(=O)C2)cc1 (stereo not drawn) | inactive
CC(OC(=O)CCCOc1ccccc1)C(=O)Nc1ccc(Cl)cn1 (stereo not drawn) | inactive
Cc1ccccc1OCC(=O)NNC(=O)c1cc(S(=O)(=O)N(C)C)ccc1N1CCCC1 | -7.66 (active)
COc1ccc(-c2cc(C(F)(F)F)nc(S(C)(=O)=O)n2)cc1OC | inactive
O=C(NN1C(=O)C2CCCCC2C1=O)c1ccco1 (stereo not drawn) | inactive
Cc1nnc(SCC(=O)Nc2ccc(S(=O)(=O)Nc3ccc(Cl)nn3)cc2)s1 | inactive
NC(=O)NC(=O)C(OC(=O)CCNS(=O)(=O)c1ccccc1)c1ccccc1 (stereo not drawn) | inactive
CCSc1nsc(NC(=O)Nc2cccc(C(C)=O)c2)n1 | -6.91 (active)

SMILES | B-score
FC(F)(F)c1cc(-c2ccco2)nc(NCc2ccc(Cl)cc2)n1 | inactive
COc1cc(C2/C(=C(\O)c3ccc4c(c3)CC(C)O4)C(=O)C(=O)N2Cc2ccco2)ccc1O (stereo not drawn) | -5.81 (active)
CCc1nnc(NC(=O)c2cccc(S(=O)(=O)N(C)c3ccc(OC)cc3)c2)s1 | inactive
CCOC(=O)c1c(NC(=O)CCC(=O)NCc2ccco2)sc2c1CCCC2 | inactive
CN(C)C(CNC(=O)Cc1ccc([N+](=O)[O-])cc1)c1ccccc1 (stereo not drawn) | inactive
Cc1ccc(Nc2cc(=O)n(C3CCCCC3)c(=O)[nH]2)cc1C | inactive
CC(C)(C)c1ccc(/C=C/C(=O)Nc2ncccn2)cc1 | inactive
Cc1ccccc1NC(=O)C(C)c1ccc(-c2ccccc2)c(F)c1 (stereo not drawn) | inactive
CCOc1ccc(NS(=O)(=O)c2ccc(C(=O)NC3CCN(Cc4ccccc4)CC3)cc2)cc1 | inactive
CNc1nc2c(C)cccn2c(=O)c1C=Nc1ccc(OC)cc1 | inactive
CCCOc1ccc(NC(=O)CC2C(=O)N(C)C(=S)N2Cc2ccc3c(c2)OCO3)cc1 (stereo not drawn) | inactive
Cc1ccccc1OCCC(=O)OCC(=O)NC(C)c1ccccc1 (stereo not drawn) | inactive
COc1ccc(CCNC(=O)C2CCCN(Cc3nc(-c4cccc(Cl)c4)oc3C)C2)cc1OC (stereo not drawn) | inactive
O=[N+]([O-])c1ccc(F)cc1Oc1nc(-c2cccnc2)nc2ccccc12 | inactive
CC(C)NC(=S)Nc1cccc2cnccc12 | -4.98 (active)
COCCn1c(C)cc(C(=O)COC(=O)/C=C/c2cccc(OC)c2)c1C | inactive
CCc1cc2c(NC(Cc3ccccc3)C(=O)O)ncnc2s1 (stereo not drawn) | inactive
COC(=O)C(C(=O)Nc1cccc(C)n1)C1CCCCCC1 (stereo not drawn) | inactive
COc1ccc(/C(O)=C2/C(=O)C(=O)N(CC3CCCO3)C2c2ccc(OC)c(OC)c2)cc1 (stereo not drawn) | inactive
COc1cccc(N(Cc2nnc3n2CCCCC3)C(=O)Nc2ccccc2F)c1 | inactive
CCOc1ccc(NC(=O)CCNC(=O)c2ccc(Br)cc2)cc1 | -4.98 (active)
C=C(C)C1CC=C(C)/C(=N/NC(=O)CCCNc2cccc(C)c2)C1 (stereo not drawn) | inactive
O=C(CN1CCN(c2ccccn2)CC1)NCc1cccs1 | inactive

SMILES | B-score
CN(CC(=O)NCCN1CCOCC1)S(=O)(=O)c1ccc(F)cc1 | inactive
CCCN1CC=C2C(C#N)=C(N)C(C#N)(C#N)C(c3cc(OC)ccc3OC)C2C1 (stereo not drawn) | -7.07 (active)
CCCCc1nc2cc(C(=O)N3CCCCC3CCO)ccc2o1 (stereo not drawn) | inactive
O=S(=O)(Nc1ccccc1Cl)c1cccc2nsnc12 | inactive
Cc1ccc(Cl)c(OCC(=O)N(C)CC(=O)Nc2ccc(N3CCOCC3)cc2)c1 | inactive
OCC1(Cc2ccccc2C(F)(F)F)CCN(Cc2cccc3cnccc23)CC1 | -7.22 (active)
O=C(NNC(=O)c1cccnc1)Nc1ccccc1 | inactive
CN(C)CCn1c(=S)[nH]c2ccc(Cl)cc2c1=O | -7.49 (active)
COc1ccc(CCNc2cc(N3CCN(C(=O)c4ccccc4OC)CC3)ccc2[N+](=O)[O-])cc1OC | -5.34 (active)
O=C(O)c1ccc2c(c1)C(=O)N(c1ccc(/C=C/C(=O)c3ccccc3)cc1)C2=O | -6.62 (active)
CC(=O)Nc1ccc(NC(=O)COc2ccc(S(=O)(=O)NC(C)c3ccccc3)cc2)cc1 (stereo not drawn) | inactive
CN(C)S(=O)(=O)c1ccc(N2CCCC2)c(C(=O)Nc2cccc(F)c2)c1 | inactive
Cc1ccc(CNC(=O)CSc2nnc3c(n2)[nH]c2ccc(F)cc23)cc1 | -5.01 (active)
CCN1C(=O)[C@H]2[C@@H](c3ccc(SC4CCCCC4)c(OC)c3)N[C@@](Cc3ccccc3)(C(=O)OC)[C@H]2C1=O | inactive
Nc1cc(OC(=O)c2ccccc2Br)nn1S(=O)(=O)c1ccccc1 | inactive
COc1ccc(C(=S)Nc2ccccc2)cc1 | inactive
OCC1(Cc2ccccc2C(F)(F)F)CCN(Cc2ccncc2)CC1 | inactive
COC(=O)c1c(NC(=O)c2c(Cl)cnn2C)sc(C)c1C | -4.74 (active)
Cc1ccc(CS(=O)(=O)c2ncc(Cl)c(C(=O)Nc3nnc(C)s3)n2)cc1 | -6.02 (active)
Cc1ccc(C(=O)NC2CCN(C(=O)Nc3ccccc3Cl)CC2)cc1 | inactive
CCc1ccccc1NC(=O)c1ccc2c(c1)CCN2S(C)(=O)=O | inactive
CNC(=O)c1cccc2nc3ccccc3nc12 | inactive
